Assay outcomes (PubChem BioAssay)
Compounds with a hit are over-represented: about 6% of the library has one in this group of screens.
DRD3 antagonist: D3 dopamine receptor (human) antagonism; P35462; D3R cells, DiscoveRx beta-arrestin luminescence, antagonist mode; hits give low values; max response, negative = inhibition, %; 360,000 compounds, 2.5% hits; AID 652054; in the data active = max response below about -50%; inconclusive = no clear call, values can overlap the other calls; note: % is set by controls: 0 for no effect and ±100 for the full control effect
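Cells plated overnight at 1500 cells/well, then exposed to library compounds with dopamine controls for 90 minutes at 37 degrees C. DiscoveRx reagent added for 30–60 minutes at room temperature; luminescence read, quantitative HTS format.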
D1 antag: human D1 dopamine receptor antagonism; P21728; 360,000 compounds, 3.2% hits; activity change, negative = inhibition, % at 10 µM; HEK293 TREx D1 cells, calcium flux, dopamine EC80; hits give low values; AID 504652; in the data active = activity change below about -30%; note: % is set by controls: 0 for no effect and ±100 for the full control effect
Target sequence (P21728 whole entry, looked up): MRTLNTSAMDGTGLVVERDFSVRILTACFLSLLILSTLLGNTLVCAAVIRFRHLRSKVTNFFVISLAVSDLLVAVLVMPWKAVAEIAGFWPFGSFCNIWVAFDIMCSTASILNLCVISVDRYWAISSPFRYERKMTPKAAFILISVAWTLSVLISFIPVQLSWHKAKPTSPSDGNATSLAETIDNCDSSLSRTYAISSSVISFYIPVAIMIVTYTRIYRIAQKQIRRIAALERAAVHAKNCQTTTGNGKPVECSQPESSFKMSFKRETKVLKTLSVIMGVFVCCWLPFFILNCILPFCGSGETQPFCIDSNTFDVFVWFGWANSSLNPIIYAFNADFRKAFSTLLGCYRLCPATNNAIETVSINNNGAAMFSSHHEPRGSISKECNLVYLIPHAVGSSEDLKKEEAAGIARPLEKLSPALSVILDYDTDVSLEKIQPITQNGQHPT
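Tetracycline-induced HEK293 T-REx cells with force-coupled D1 receptor were loaded with a no-wash calcium dye. Compound was added after a 10 s baseline and read kinetically for 180 s; EC80 dopamine was then added and calcium flux followed another 180 s.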
D1 agonist: human D1 receptor agonism; P21728; HEK293 T-REx D1 cells, calcium flux, agonist mode; activation, % at 2 µM; 360,000 compounds, 1% hits; AID 504660; in the data active = activation above about 30%; note: 0% is about no effect
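Agonism was scored from calcium flux recorded over 180 s (1 read/s) after pintool compound addition, following a 10-cycle baseline. Cells were inducible force-coupled HEK293 TREx D1, plated overnight at 30 C and loaded with no-wash calcium dye.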
D1 potentiator: enhances dopamine response at the human D1 receptor; P21728; HEK293 TREx D1 cells, calcium flux, dopamine EC20 potentiation; potentiation, % at 10 µM; 360,000 compounds, 0.036% hits; in the data active = potentiation above about 30%; note: 0% is about no effect
D3 ag: D3 dopamine receptor (human) agonism | D3R DiscoveRx beta-arrestin cells, luminescence, 90 min | 410,000 compounds, 0.58% hits | max activation, % | P35462; in the data active = max activation above about 30%; note: 0% is about no effect
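Agonist mode: compounds and dopamine controls were applied to plated cells for 90 min at 37 degrees C after an overnight attachment at 1500 cells/well. Luminescent read-out followed 30 - 60 minutes at room temperature with DiscoveRx detection reagent.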
Starred values were filed as active, the others as inactive; ? = inconclusive; · = no result given.

SMILES	DRD3 antagonist	D1 antag	D1 agonist	D1 potentiator	D3 ag
CC(C)c1ccc(S(=O)(=O)Nc2cc3c(cc2NCc2ccccc2)n(C)c(=O)n3C)cc1	·	-28.0	2.7	-5.5	2.3
Cc1cccnc1C(c1ccc(F)cc1)N(C)C(=O)C1CCN(CCCOc2ccc(F)cc2)CC1 (centres undefined)	-94.1*	·	·	·	-20.7
CNCCCN1c2ccccc2CCc2ccccc21	-75.4*	2.6	27.2	-5.2	-82.3
CC1(C(=O)NCc2ccco2)Cc2c(-c3ccccc3)ccnc2O1 (centres undefined)	-58.2*	·	·	·	-7.4
O=C(NCC1CCN(Cc2ccc(F)cc2)CC1)c1cc2ccc3cccnc3c2[nH]1	·	7.9	3.6	-4.3	-19.7
C#CCOCCOCCOCCNc1nc(N2CCN(C(=O)CCCCCCCCCCNC(=O)Cn3cc(C[C@@H](C)O)nn3)CC2)nc(N2CCN(C(=O)CCCCCCCCCCNC(=O)[C@@H]([C@H](C)CC)n3cc(CCCCCN)nn3)CC2)n1	-25.1	15.8	1.2	-1.6	-33.2
O=C(NCCc1ccc(F)cc1)Nc1ccc([N+](=O)[O-])cc1	-21.2	-48.7*	13.3	-17.2	-11.5
O=[N+]([O-])c1ccccc1/C=C/CN1CCCCC1CO (centres undefined)	-2.9	-33.8*	3.8	-4.0	-8.9
CCN1CCN(CCOc2ccccc2OCc2ccccc2)CC1	?	-32.0*	4.1	-1.1	-8.8
COc1cc(OC)c(CN2CCC(Cc3ccccc3)CC2)cc1Br	?	-42.8*	8.5	-8.7	-10.5
O=C(CCc1ccccc1)NCCC1=CCCCC1	20.1	-32.9*	1.7	13.7	-5.7
COc1nnc(-c2ccc(N3CCOCC3)c(NC(=O)c3ccccc3)c2)c2ccccc12	-22.7	-0.5	4.0	5.2	1.5
Nc1c(N(CCC2=CCCCC2)C(=O)COc2ccc(F)cc2Cl)c(=O)[nH]c(=O)n1Cc1ccccc1	-91.5*	·	·	·	-24.1
COc1ccc(CNCCC(c2ccc(OC)cc2)c2ccccc2OC)cc1 (centres undefined)	1.5	-4.4	30.4*	-1.1	-10.0
CC(C)c1ccc(NC(=O)C2(C)Cc3c(-c4ccc(C(N)=O)cc4)ccnc3O2)cc1 (centres undefined)	-54.3*	·	·	·	-18.3
COc1ccc(-c2nc3ccccc3c(=O)n2O)cc1	?	-2.7	2.6	-5.5	-9.8
CCCCC(=O)Nc1ccc(C(=O)OCc2cc(=O)n3nc(C4CC4)sc3n2)cc1	·	4.5	15.1	1.5	3.0
COc1ccc(C2C=C(c3ccc(Cl)c(Cl)c3)Nc3ncnn32)cc1 (centres undefined)	·	5.3	48.3*	-3.0	5.5
CN1CCN(c2ccccc2/C=N/NC(=O)c2cccnc2)CC1	-50.1*	-9.5	3.4	0.5	-17.7
CCc1ccccc1NC(=O)CSc1nc(-c2ccccc2)nn1C(=O)c1cccc([N+](=O)[O-])c1	·	1.8	2.6	1.2	·
CCOc1cc(CNC(=O)c2cc(-c3ccc(Cl)s3)nc3ccccc23)ccc1OC	·	10.9	0.9	1.1	1.8
Cc1cccc(NC(=O)COC(=O)C2COc3ccccc3O2)c1C (centres undefined)	11.1	·	·	·	9.2
Cn1cnc(S(=O)(=O)N2CCCC(c3cc(C(=O)Nc4ccc(F)c(Cl)c4)no3)C2)c1 (centres undefined)	2.7	·	·	·	1.8
CCCN1CCN(CCCNC(=S)Nc2ccc(F)cc2)CC1	2.7	15.7	1.4	-4.0	-7.8
Cc1cc(C)c(OCC(=O)Nc2ccc3c(c2)OCO3)cc1C	0.4	3.9	124.4*	17.6	1.6
SMILES	DRD3 antagonist	D1 antag	D1 agonist	D1 potentiator	D3 ag
COc1ccc(COC(=O)c2c(C)nn(-c3ccccc3)c2Cl)cc1	17.0	-37.3*	25.0	-7.3	6.4
Cc1cc(C)cc(-n2c(C)cc(/C=C3\C(=N)N4N=C(CC(C)C)SC4=NC3=O)c2C)c1	-2.1	-8.0	0.2	-13.7	3.8
OCCC1CN(CCCc2ccccc2)CCN1Cc1ccc(F)cc1 (centres undefined)	-55.5*	0.7	7.8	0.4	-33.6
CC(=O)c1ccc(NC(=O)CSc2cn(CC(=O)N3CCCCC3)c3ccccc23)cc1	·	-21.9	7.8	-5.3	-6.8
C#CCOCCOCCOCCNc1nc(N2CCN(C(=O)[C@H]([C@@H](C)O)n3cc(CCCCN)nn3)CC2)nc(N2CCN(C(=O)[C@H](CCCCN)n3cc(CC(C)O)nn3)CC2)n1 (some centres undefined)	-52.4*	-9.0	1.7	-1.1	-11.0
C[C@H]1c2cccc(O)c2C(O)=C2C(=O)[C@]3(O)C(O)=C(C(N)=O)C(=O)[C@@H](N(C)C)[C@@H]3[C@@H](O)[C@@H]21	-28.5	-83.5*	-0.1	-8.1	-33.1
COc1ccc(/C=C(/C#N)c2nc(-c3ccc(-c4ccccc4)cc3)cs2)cc1OC	·	40.4	8.9	-2.4	9.4
COC(=O)c1[nH]c2cc(OC)ccc2c1NC(=O)CCN1CCN(Cc2ccc3c(c2)OCO3)CC1	-80.6*	-85.6*	0.0	12.8	-9.1
O=c1ccn(Cc2ccccc2)c(=O)n1Cc1ccccc1	-50.1*	-17.7	1.2	3.8	-0.9
Cc1ccccc1Nc1nc(N)nc(COC(=O)c2ccccc2)n1	6.0	5.5	0.5	-4.2	4.4
Nc1nonc1-n1nnc(C(=O)N/N=C/c2ccco2)c1-c1ccccc1	10.0	6.4	4.6	5.8	8.5
Cc1ccc(OCC(=O)Nc2ccc3nc(SCC(=O)N4CCc5ccccc54)sc3c2)cc1	·	-34.5*	-0.2	3.8	-6.4
Cc1ccc(-c2noc(-c3cccnc3N(C)Cc3ccc(Cl)cc3)n2)cc1	·	1.3	0.1	-1.6	4.1
COc1ccc(Cl)cc1NC(=O)Cn1nnc2sc(-c3ccccc3)cc2c1=O	·	-11.9	0.2	-0.7	-3.9
O=C(NCCOc1ccc(Cl)cc1)c1cccc(S(=O)(=O)N2CCCC2)c1	2.5	3.4	3.7	-3.9	-0.5
Cc1c(C(=O)Nc2ccc(F)cc2)oc2ccc(S(=O)(=O)N3CCC4(CC3)OCCO4)cc12	28.6	0.2	14.3	-3.8	64.7*
Cc1cc(OCC(=O)NC2CCN(Cc3ccccc3)CC2)c2c(C)cc(=O)oc2c1	-63.4*	10.4	6.0	-3.4	-20.2
Fc1ccccc1OCCCCCCN1CCCC1	-3.9	1.8	8.2	-6.8	-41.7
COc1ccc(N2C(=O)CC(N3CCN(c4ccccc4OC)CC3)C2=O)cc1 (centres undefined)	7.3	11.1	0.1	-3.5	-13.9
C=CCn1c(O)c(N=Nc2ccccc2O)c2ccccc21	0.0	1.3	40.6*	-3.3	-10.4
COc1ccccc1CNC(=O)CN1C(=O)NC2(CCCCCC2)C1=O	34.2	·	·	·	0.5
CCCOc1ccc(C(=O)N2CCCc3ccccc32)cc1	-11.8	-45.0*	5.3	-1.6	-2.0
COc1cccc(OC)c1OCCCCN1CCC(Cc2ccccc2)CC1	-75.3*	·	6.1	-11.1	-20.6
Cc1ccccc1OCC(O)CNCCOc1ccc(C(N)=O)cc1 (centres undefined)	·	·	·	·	-18.9
